Assay results from PubChem BioAssay (Tox21).
Records with an inconclusive call do not appear. Where a call stands in place of a potency, no number is given. Activity calls are given as the source filed them. Unless noted, calls come from the whole dose curve; as a rule, active = well fitted curve in the direction sought with a large enough effect in the repeat runs; inconclusive = weak or mixed curves; inactive = flat fitted curve, though single readings scatter.

Tests used:
[1] = qHTS assay to test for compound auto fluorescence at 535 nm (green) in HEK293 cells (AID 720680)
[2] = qHTS assay to test for compound auto fluorescence at 460 nm (blue) in HEK293 cell free culture (AID 720681)
Outline: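 Test compounds were pinned into cell-free culture medium (DMEM with 10% FBS) and fluorescence was read directly at Ex/Em 405/460 nm. Signals were expressed as fluorescence equivalents of triamterene, with DMSO vehicle as control.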

[3] = qHTS assay to test for compound auto fluorescence at 535 nm (green) in HEK293 cell free culture (AID 720682)
Outline: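 No cells present: wells hold DMEM supplemented with 10% FBS, into which compound or vehicle is pinned. Green emission is then recorded (485 nm excitation, 535 nm emission) and scaled to fluorescein.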

[4] = qHTS assay to test for compound auto fluorescence at 590 nm (red) in HEK293 cell free culture (AID 720683)
Outline: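 Tox21 10K library compounds were pinned into cell-free DMEM with 10% FBS and fluorescence was read at excitation 540 nm. Activity is expressed as Rose Bengal sodium equivalency.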

[5] = qHTS assay to test for compound auto fluorescence at 590 nm (red) in HepG2 cell free culture (AID 720684)
Outline: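 Readout: intrinsic compound fluorescence at 590 nm emission after 540 nm excitation, scaled to Rose Bengal sodium. Matrix was cell-free MEM with 10% FBS; DMSO vehicle wells served as control.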

[6] = qHTS assay to test for compound auto fluorescence at 460 nm (blue) in HepG2 cell free culture (AID 720685)
Outline: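 Cell-free plates of MEM plus 10% FBS received 23 nL compound or DMSO vehicle; blue-channel (405/460 nm) intensity scored against triamterene as reference fluorophore.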

[7] = qHTS assay to test for compound auto fluorescence at 535 nm (green) in HepG2 cell free culture (AID 720686)
[8] = qHTS assay to test for compound auto fluorescence at 460 nm (blue) in HepG2 cells (AID 720687)
Outline: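 Cells (2,000/well in MEM with 10% FBS) attached overnight at 37 C, then were exposed to compound or DMSO for 1 hr at 37 C, 5% CO2. Fluorescence read at Ex/Em 405/460 nm, expressed as triamterene-equivalent signal.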

[9] = target: Glucocorticoid receptor (Homo sapiens) (UniProt P04150); test: qHTS assay to identify small molecule agonists of the glucocorticoid receptor (GR) signaling pathway (AID 720691; active = well fitted activation curve with a large enough effect in the signal ratio in the repeat runs, not every such curve was filed as active; the % refers to the signal ratio); details: GR-bla HeLa, beta-lactamase reporter ratio, 18 h; activation: at 62.4 µM (top of the series)
Outline: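 Measures GR pathway activation through a GRE-beta-lactamase reporter stably integrated in HeLa cells, with 18 h compound treatment at 37 C and fluorescence detection using a FRET substrate.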

[10] = target: Glucocorticoid receptor (Homo sapiens) (UniProt P04150); test: qHTS assay to identify small molecule antagonists of the glucocorticoid receptor (GR) signaling pathway (AID 720692; active = well fitted inhibition curve with a large enough effect in the signal ratio in the repeat runs, not every such curve was filed as active; the % refers to the signal ratio; note: potency is the fitted concentration of half-maximal effect)
Outline: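 Tox21 10K library screened in concentration-response for blockade of dexamethasone (5 nM final)-induced GRE-bla reporter activity in HeLa cells; 18 h treatment, fluorescence read.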

Glucocorticoid receptor (Homo sapiens), sequence (P04150 whole entry, looked up): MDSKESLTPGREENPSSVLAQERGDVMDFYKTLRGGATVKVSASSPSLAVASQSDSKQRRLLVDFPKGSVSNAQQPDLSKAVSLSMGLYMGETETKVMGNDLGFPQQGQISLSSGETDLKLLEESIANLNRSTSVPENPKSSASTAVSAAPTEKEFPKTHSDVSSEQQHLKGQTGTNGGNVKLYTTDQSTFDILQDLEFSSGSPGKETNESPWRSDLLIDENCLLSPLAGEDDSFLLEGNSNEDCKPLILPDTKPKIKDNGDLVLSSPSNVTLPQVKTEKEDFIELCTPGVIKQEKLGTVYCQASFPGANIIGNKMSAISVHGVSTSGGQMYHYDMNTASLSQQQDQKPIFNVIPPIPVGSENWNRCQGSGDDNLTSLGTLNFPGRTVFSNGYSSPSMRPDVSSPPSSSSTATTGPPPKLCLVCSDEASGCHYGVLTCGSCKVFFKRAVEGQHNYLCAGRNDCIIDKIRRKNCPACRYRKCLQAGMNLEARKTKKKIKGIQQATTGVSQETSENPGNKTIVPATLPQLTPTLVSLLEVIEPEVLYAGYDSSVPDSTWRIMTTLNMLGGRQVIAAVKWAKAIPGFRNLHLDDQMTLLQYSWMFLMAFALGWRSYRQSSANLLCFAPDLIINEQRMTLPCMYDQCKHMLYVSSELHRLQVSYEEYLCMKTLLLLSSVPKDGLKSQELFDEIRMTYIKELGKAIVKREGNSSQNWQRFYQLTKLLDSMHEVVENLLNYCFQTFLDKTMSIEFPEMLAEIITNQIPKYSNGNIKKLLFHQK

Row | SMILES | outcome [1] | Potency [2] | outcome [3] | outcome [4] | outcome [5] | Potency [6] | Potency [7] | Potency [8] | Potency [9] | Potency [10]
1 | CCC(O)c1ccccc1 (stereo unspecified) | inactive | inactive | inactive | inactive | inactive | inactive | inactive | inactive | inactive | inactive
2 | CC(C)(Oc1ccc(C2CCCc3ccccc32)cc1)C(=O)O (stereo unspecified) | inactive | inactive | inactive | inactive | inactive | inactive | inactive | inactive |  | inactive
3 | COC1=C(OC)C(=O)C(C/C=C(\C)CC/C=C(\C)CC/C=C(\C)CC/C=C(\C)CC/C=C(\C)CC/C=C(\C)CC/C=C(\C)CC/C=C(\C)CC/C=C(\C)CCC=C(C)C)=C(C)C1=O | inactive | inactive | inactive | inactive | inactive | inactive | inactive | inactive | inactive | inactive
4 | Nc1nc(NC2CC2)c2ncn([C@@H]3C=C[C@@H](CO)C3)c2n1 | inactive | inactive | inactive | inactive | inactive | inactive | inactive | inactive |  | inactive
5 | NC(N)=NCc1cccc(I)c1 | inactive | inactive | inactive | inactive | inactive | inactive | inactive | inactive | inactive | inactive
6 | C[C@@H]1O[C@@H](OC[C@H]2O[C@@H](Oc3c(-c4ccc(OCCO)c(OCCO)c4)oc4cc(OCCO)cc(O)c4c3=O)[C@H](O)[C@@H](O)[C@@H]2O)[C@H](O)[C@H](O)[C@H]1O | inactive | inactive | inactive | inactive | inactive | inactive | inactive | inactive | inactive | inactive
7 | NC(N)=NCCCCN=C(N)N | inactive | inactive | inactive | inactive | inactive | inactive | inactive | inactive | inactive | inactive
8 | CC(C)NCC1CCc2cc(CO)c([N+](=O)[O-])cc2N1 (stereo unspecified) | inactive | inactive | inactive | inactive | inactive | inactive | inactive | inactive | inactive | inactive
9 | CCN(CC)CC#CCOC(=O)C(O)(c1ccccc1)C1CCCCC1 (stereo unspecified) | inactive | inactive | inactive | inactive | inactive | inactive | inactive | inactive | inactive | inactive
10 | O=C(CCCN1CCN2CCCC2C1)c1ccc(F)cc1 (stereo unspecified) | inactive | inactive | inactive | inactive | inactive | inactive | inactive | inactive | inactive | inactive
11 | CC(C)=CCC/C(C)=C/CC/C(C)=C/CC/C=C(\C)CC/C=C(\C)CCC=C(C)C | inactive | inactive | inactive | inactive | inactive | inactive | inactive | inactive | inactive | inactive
12 | NC(=O)C1c2ccccc2CCc2ccccc21 | inactive | inactive | inactive | inactive | inactive | inactive | inactive | inactive |  | inactive
13 | COc1ccc([C@@H]2CC(=O)c3c(O)cc(O[C@@H]4O[C@H](CO[C@@H]5O[C@@H](C)[C@H](O)[C@@H](O)[C@H]5O)[C@@H](O)[C@H](O)[C@H]4O)cc3O2)cc1O | inactive | inactive | inactive | inactive | inactive | inactive | inactive | inactive | inactive | inactive
14 | CO/N=C(\C(=O)N[C@@H]1C(=O)N2C(C(=O)[O-])=C(C[n+]3ccc(N)n3CCO)CS[C@H]12)c1csc(N)n1 | inactive | inactive | inactive | inactive | inactive | inactive | inactive | inactive | inactive | inactive
15 | NCCCC[C@H](NC(=O)[C@@H]1CCCN1C(=O)[C@@H]1CSSC[C@H](N)C(=O)N[C@@H](Cc2ccc(O)cc2)C(=O)N[C@@H](Cc2ccccc2)C(=O)N[C@@H](CCC(N)=O)C(=O)N[C@@H](CC(N)=O)C(=O)N1)C(=O)NCC(N)=O | inactive | inactive | inactive | inactive | inactive | inactive | inactive | inactive | inactive | inactive
16 | C=CC(N)CCC(=O)O (stereo unspecified) | inactive | inactive | inactive | inactive | inactive | inactive | inactive | inactive |  | inactive
17 | C=C1C(=C/C=C2\CCC[C@]3(C)[C@@H]([C@H](C)CCCC(C)C)CC[C@@H]23)C[C@@H](O)C[C@@H]1O | inactive | inactive | inactive | inactive | inactive | inactive | inactive | inactive |  | 8.49 µM (active)
18 | Cc1cc(-c2ccc(N=Nc3ccc4c(S(=O)(=O)O)cc(S(=O)(=O)O)c(N)c4c3O)c(C)c2)ccc1N=Nc1ccc2c(S(=O)(=O)O)cc(S(=O)(=O)O)c(N)c2c1O | inactive | inactive | inactive | inactive | inactive | inactive | inactive | inactive | inactive | inactive

Row | SMILES | outcome [1] | Potency [2] | outcome [3] | outcome [4] | outcome [5] | Potency [6] | Potency [7] | Potency [8] | Potency [9] | Potency [10]
19 | CCOC(=O)[C@H](CCc1ccccc1)N[C@@H](C)C(=O)N1[C@H](C(=O)O)C[C@H]2CCCC[C@@H]21 | inactive | inactive | inactive | inactive | inactive | inactive | inactive | inactive |  | inactive
20 | CO/N=C(\C(=O)N[C@@H]1C(=O)N2C(C(=O)O)=C(C[N+]3(C)CCCC3)CS[C@H]12)c1csc(N)n1 | inactive | inactive | inactive | inactive | inactive | inactive | inactive | inactive | inactive | inactive
21 | Nc1nc(/C(=C/CC(=O)O)C(=O)N[C@@H]2C(=O)N3C(C(=O)O)=CCS[C@H]23)cs1 | inactive | inactive | inactive | inactive | inactive | inactive | inactive | inactive | inactive | inactive
22 | CCc1cn([C@H]2C[C@H](O)[C@@H](CO)O2)c(=O)[nH]c1=O | inactive | inactive | inactive | inactive | inactive | inactive | inactive | inactive | inactive | inactive
23 | O=C(O)[C@@H]1C[C@H](CP(=O)(O)O)CCN1 | inactive | inactive | inactive | inactive | inactive | inactive | inactive | inactive | inactive | inactive
24 | CO/N=C(\C(=O)N[C@@H]1C(=O)N2C(C(=O)O)=C(CSc3cnns3)CS[C@H]12)c1csc(N)n1 | inactive | inactive | inactive | inactive | inactive | inactive | inactive | inactive | inactive | inactive
25 | OCCCNc1ccccc1 | inactive | inactive | inactive | inactive | inactive | inactive | inactive | inactive | inactive | inactive
26 | N=C(N)n1cccn1 | inactive | inactive | inactive | inactive | inactive | inactive | inactive | inactive | inactive | inactive
27 | CC[C@H]1OC(=O)C[C@@H](O)[C@H](C)[C@@H](O[C@@H]2O[C@H](C)[C@@H](O)[C@H](N(C)C)[C@H]2O)[C@@H](CCN2C[C@H](C)C[C@H](C)C2)C[C@@H](C)C(=O)/C=C/C(C)=C/[C@@H]1CO[C@@H]1O[C@H](C)[C@@H](O)[C@@H](OC)[C@H]1OC | inactive | inactive | inactive | inactive | inactive | inactive |  | inactive | inactive | 
28 | CCCCCN=C(N)N/N=C/c1c[nH]c2ccc(OC)cc12 | inactive | inactive | inactive | inactive | inactive | inactive | inactive |  | inactive | inactive
29 | CCN(CC)CCNC(=O)c1ccc(NS(C)(=O)=O)cc1 | inactive | inactive | inactive | inactive | inactive | inactive |  | inactive | inactive | inactive
30 | CC[C@H]1OC(=O)[C@H](C)C(=O)[C@H](C)[C@@H](O[C@@H]2O[C@H](C)C[C@H](N(C)C)[C@H]2O)[C@](C)(OC)C[C@@H](C)C(=O)[C@H](C)[C@H]2N(CCCCn3cnc(-c4cccnc4)c3)C(=O)O[C@]12C | inactive | inactive | inactive | inactive | inactive | inactive | inactive | inactive |  | inactive
31 | NCCO/C=C/[C@H](N)C(=O)O | inactive | inactive | inactive | inactive | inactive | inactive | inactive |  |  | inactive
32 | C[C@H](NCCc1ccc(O)cc1)[C@H](O)c1ccc(O)cc1 | inactive | inactive | inactive | inactive | inactive | inactive | inactive |  | inactive | inactive
33 | CCOc1ccc(S(=O)(=O)O)c2cccnc12 | inactive | inactive | inactive | inactive | inactive | inactive | inactive |  | inactive | inactive
34 | CC(=O)N[C@@H](C=O)[C@H](O)[C@H](O)[C@@H](O)CO | inactive | inactive | inactive | inactive | inactive | inactive |  | inactive |  | 
35 | CCN1CCCC1CNC(=O)c1cc(S(=O)(=O)CC)ccc1OC (stereo unspecified) | inactive | inactive | inactive | inactive | inactive | inactive | inactive |  | inactive | inactive
